Source: PubChem (National Center for Advancing Translational Sciences (NCATS))
Hits are enriched below; roughly 21% of the tested compounds scored in any of these assays.
ELG1 DNA repair – qHTS screen for small molecules that inhibit ELG1-dependent DNA repair in human embryonic kidney (HEK293T) cells expressing luciferase-tagged ELG1; Potency, µM (titrated, usually from 46.1 µM), most hits filed as inhibitors; 330,000 tested, 2.3% active; HEK293T ELG1-luciferase reporter, luminescence, 16 h; DNA damage induced by 5-fluorouridine; note: nearly all actives have a fitted effect of over 55% in size
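Cells (2,000 per well) received 5-fluorouridine plus test compound or DMSO and were incubated 16 hr at 37 °C, 5% CO2. Luciferase activity was read by luminescence 30 min after ONE-Glo addition; signal suppression marked inhibition of damage-induced ELG1 function.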
RORg inh – qHTS for inhibitors of ROR gamma transcriptional activity | AID 2551, 2010 | Potency, µM (highest dose often 53.6 µM), actives largely listed as inhibitors | 310,000 tested, 5.4% active | Nuclear receptor ROR-gamma (Mus musculus), P51450 | Drosophila S2 Gal4-RORgamma UAS-luciferase reporter, 20 h; note: nearly all actives have a fitted effect of over 60% in size
Target sequence (P51450 whole entry, looked up, the tested form may be a part): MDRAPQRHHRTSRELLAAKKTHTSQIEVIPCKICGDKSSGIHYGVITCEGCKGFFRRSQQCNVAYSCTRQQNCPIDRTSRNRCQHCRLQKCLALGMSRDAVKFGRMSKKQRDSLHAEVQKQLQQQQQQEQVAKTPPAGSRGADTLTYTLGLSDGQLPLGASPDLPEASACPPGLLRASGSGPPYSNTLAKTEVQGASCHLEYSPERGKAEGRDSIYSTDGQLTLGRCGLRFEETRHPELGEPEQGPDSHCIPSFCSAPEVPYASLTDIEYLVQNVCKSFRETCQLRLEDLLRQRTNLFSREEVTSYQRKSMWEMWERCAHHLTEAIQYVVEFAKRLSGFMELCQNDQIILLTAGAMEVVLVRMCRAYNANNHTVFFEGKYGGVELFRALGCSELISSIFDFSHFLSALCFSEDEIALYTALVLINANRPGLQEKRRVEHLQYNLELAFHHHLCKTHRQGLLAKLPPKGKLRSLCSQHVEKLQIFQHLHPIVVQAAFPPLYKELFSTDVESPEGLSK
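Using a luciferase readout, inhibitors were identified by reduced reporter activity in Drosophila cells coexpressing a copper-inducible Gal4–ROR gamma fusion and UAS-driven Photinus luciferase, incubated 20 hr after 700 uM copper sulfate.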
Gal4-VP16 FLuc – VP16 counterscreen qHTS for inhibitors of ROR gamma transcriptional activity. 310,000 tested, 3.5% active. Drosophila S2 Gal4-VP16 UAS-luciferase, luminescence, 20 h. Potency, µM (doses to about 53.6 µM), most hits filed as inhibitors;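 note: Gal4-VP16 expression switched on by copper sulfate through the metallothionein promoter; nearly all actives have a fitted effect of over 50% in size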
IL1B secr inh – qHTS for Inhibitors of Inflammasome Signaling: IL-1-beta AlphaLISA Primary Screen; THP-1 LPS/ATP IL-1B secretion, AlphaLISA, 16 h; stronger effect = lower value; activity change, % at 57.5 µM; 360,000 tested, 4.7% active; in the data active = activity change below about -50%; inconclusive = mostly about -30% to -49%
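Secreted IL-1B measured by AlphaLISA bead assay after 16 h compound exposure of THP-1 cells; compounds (final up to 57.5 uM) added 1 h before LPS (250 ng/mL) and ATP (1.25 mM) stimulation; lower signal means less secretion.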
TDP1 cell CPT – qHTS for Inhibitors of human tyrosyl-DNA phosphodiesterase 1 (TDP1): qHTS in cells in presence of CPT; chicken DT40 Tdp1-/-;hTDP1 cells + 20 nM CPT, ATP luminescence, 48 h; Potency, µM (titrated, usually from 46.2 µM), hits mostly inhibitors; 420,000 tested, 12% active; note: nearly all actives have a fitted effect of over 55% in size
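Chicken DT40 Tdp1-/- cells complemented with human TDP1, 400 cells/well, exposed to compounds plus 20 nM camptothecin for at least 48 h at 37 C; viability read as ATP content by CellTiter-Glo luminescence.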
DT40 TDP1 no CPT – qHTS for Inhibitors of human tyrosyl-DNA phosphodiesterase 1 (TDP1): qHTS in cells in absence of CPT | DT40 Tdp1-/- hTDP1 cells, no CPT, ATP luminescence, 48 h | Potency, µM (series often up to 46.2 µM), most hits filed as inhibitors | 420,000 tested, 15% active | AID 686978, 2013; note: nearly all actives have a fitted effect of over 55% in size
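Chicken DT40 Tdp1-/- cells stably complemented with human TDP1 were seeded at 400 cells/well with DMSO in place of 20 nM camptothecin. After compound pinning, cells grew at least 48 hr at 37 °C; viability read by CellTiter-Glo luminescence.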
Numbers stand for hits; 0 = inactive; ? = inconclusive; - = no result shown; [ ] = another dose, or the depositor's remark. Unless noted, calls come from the whole dose curve; as a rule, active = well fitted curve in the direction sought with a large enough effect; inconclusive = small, poorly fitted or top-dose-only effect, or another doubt; inactive = no such curve, though single readings can be large; an effect the other way counts as inactive or inconclusive.

SMILES	ELG1 DNA repair	RORg inh	Gal4-VP16 FLuc	IL1B secr inh	TDP1 cell CPT	DT40 TDP1 no CPT
O=C(NCc1cccc(F)c1)C1CCC(=O)N(CC2CCCCC2)C1 (stereo not drawn)	0	0	0	0	0	0
CCCCc1c(C)c(C#N)c2nc3ccccc3n2c1Nc1c(C)n(C)n(-c2ccccc2)c1=O	?	0	0	0	23µM	16µM
C=CCNC(=O)C(=O)NCC(c1ccc2c(c1)OCO2)N1CCN(c2ccc(F)cc2)CC1 (stereo not drawn)	0	0	0	0	16µM	?
CCCc1cc(NCc2ccccn2)n2nc(C)c(-c3ccccc3)c2n1	20.6µM	0.0891µM	0.562µM	0	0.581µM	0.92µM
COc1cccc(CN2CC34CC(c5ccc(C(C)=O)cc5)C(CC3S2(=O)=O)O4)c1 (stereo not drawn)	-	0	0	-	-	-
Cc1cc(C)c2c(n1)NCCC2	-	-	-	-	0	0
CN1CCc2c(sc3c2C(=O)NC(c2ccc(C(C)(C)C)cc2)N3)C1 (stereo not drawn)	-	-	-	-	?	13µM
CSCC[C@H](NC(=O)OC(C)(C)C)C(=O)N/N=C/c1ccc2nccnc2c1	0	0	0	0	?	12µM
NC(CCc1ccccc1)c1csc(Nc2nncc3ccccc23)n1 (stereo not drawn)	-	-	-	?	21µM	21µM
S=C(NC1CCCC1)N1CCN(C/C=C/c2ccccc2)CC1	18µM	?	?	-66	?	21µM
CC[C@H](C)[C@H](NC(=O)[C@H](CC(=O)O)NC(=O)[C@H](CC(N)=O)NC(=O)[C@@H](NC(=O)[C@H](CCCNC(=N)N)NC(=O)[C@@H](NC(=O)[C@@H](NC(=O)[C@@H](NC(=O)[C@@H](NC(=O)[C@H](CCCCN)NC(=O)[C@@H](NC(=O)[C@H](CC(C)C)NC(=O)[C@@H](NC(=O)[C@H](CCCCN)NC(=O)[C@@H](NC(=O)[C@H](CC(=O)O)NC(=O)[C@H](CC(=O)O)NC(=O)[C@H](CCC(N)=O)NC(=O)[C@@H](NC(=O)[C@H](CCCCN)NC(=O)[C@H](CCC(N)=O)NC(=O)[C@@H](NC(=O)[C@@H]1CCCN1C(=O)[C@@H](N)C(C)C)[C@@H](C)CC)C(C)C)[C@@H](C)O)[C@@H](C)O)[C@@H](C)CC)[C@@H](C)O)[C@@H](C)CC)C(C)C)[C@@H](C)O)[C@@H](C)CC)C(=O)N[C@@H](CO)C(=O)N[C@@H](Cc1cnc[nH]1)C(=O)N[C@H](C(=O)N[C@@H](CCC(N)=O)C(=O)N[C@@H](CO)C(=O)N[C@H](C(=O)N[C@@H](CO)C(=O)N[C@@H](CO)C(=O)N[C@@H](CCCCN)C(=O)N[C@@H](CCC(N)=O)C(=O)N[C@@H](CCCCN)C(=O)O)C(C)C)[C@@H](C)O	-	0	0	-	-	-
CCCC[n+]1ccn(-c2nc3ccccc3nc2[N-]S(=O)(=O)c2ccc(Br)cc2)c1	?	0	0	0	0	0
Cc1cc(N2CCN(Cc3nc(-c4ccc(F)cc4)oc3C)CC2)cc(C)n1	0	0	0	0	?	?
COc1ccccc1/C=N/NC(=O)CO	0	0	0[10 µM]	0	0	0
Cc1cccc(OCC(=O)NNC(=O)C2CCN(c3ncnc4sc(C)c(C)c34)CC2)c1	?	-	-	0	?	?
CCn1c(=S)sc2c(=O)n(CC(=O)Nc3cc(OC)ccc3OC)c(C)nc21	?	0	0	0	?	18µM
COc1ccc(CCC(=O)OCC(=O)Nc2ccccc2)cc1	?	0	0	0	0	0
Cc1cccc2cc(CN(CC3CCCO3)C(=O)c3cccs3)c(=O)[nH]c12 (stereo not drawn)	0	0	0	0	0	0
O=C(Cc1ccccc1Cl)Nc1cccnc1	0	0	0	0	0	0
O=C(OC1CCCCC1)c1ccc(NC(=O)C2CCCCC2)cc1	?	0	0	0	?	21µM
O=C(NCc1cccs1)c1ccc2c(c1)N(Cc1cccc(F)c1)C(=O)c1ccccc1S2	-	-	-	-	0	0
O=C(OCc1ccccc1)N1CCOCCN(C(=O)OCc2ccccc2)CCOCC1	0	0	0	0	26µM	26µM
[O-][n+]1ccc(C(O)c2ccccc2)cc1 (stereo not drawn)	0	?	0	0	0	0
CCOc1ccccc1N=C1SCC(C)N1C(=O)C1CCN(c2ncnc3sc(C)c(C)c23)CC1 (stereo not drawn)	-	-	-	0	21µM	15µM
COc1cccc(O)c1O	-	?	?	-	3.7µM	4.6µM
SMILES	ELG1 DNA repair	RORg inh	Gal4-VP16 FLuc	IL1B secr inh	TDP1 cell CPT	DT40 TDP1 no CPT
COc1ccccc1CN1CCN(Cc2nc(-c3ccc(C)cc3)oc2C)CC1	0	0	0	0	21µM	?
Cc1nn(C)cc1-c1n[nH]c(=S)n1-c1ccc(Cl)cc1	0	?	0	0	0	0
CC(C)(C)c1ccccc1NC(=O)Nc1nc(C(N)c2ccccc2)cs1 (stereo not drawn)	-	-	-	0	?	?
CC(C)(C)OC(=O)CNC(=O)c1[nH]cnc1C(=O)NCC(=O)OCc1ccccc1	?	?	0	0	?	?
OC(COC(c1ccc(Cl)cc1)c1ccc(Cl)cc1)CN1CCN(c2ccccn2)CC1 (stereo not drawn)	?	0	0	-84	?	16µM
O=C(CSc1cn(CCNC(=O)c2c(F)cccc2F)c2ccccc12)Nc1ccccc1F	-	-	-	-	?	20.6µM
CN(Cc1cnn(-c2ccc(F)cc2)c1)C(=O)[C@H]1O[C@@H](n2cnc3c(N)ncnc32)[C@H](O)[C@@H]1O	-	-	-	0	0	0
O=S(=O)(c1ccc(Br)cc1)c1nc(-c2ccco2)oc1NCCCn1ccnc1	0	-	-	0	?	0
Cc1ccsc1/C=N\NC(=O)c1cc(C(C)(C)C)[nH]n1	?	10µM	20µM	0	0	?
CC(=O)c1ccc(NC(=O)Nc2nnc(N3CCCC(C)C3)s2)cc1 (stereo not drawn)	-	-	-	-	6.51µM	18.4µM
CC1CC(C)(C)NC(=S)N1CCC(=O)N1CCN(c2ccccc2)CC1 (stereo not drawn)	0	7.94µM	?	0	0	0
COc1ccccc1C(=O)Oc1c(Sc2ccccc2)c(C)nn1C(C)(C)C	-	-	-	-	?	15µM
O=C1NC[C@H](Cc2ccccc2)N(CC2CCN(CCCC3CCCC3)CC2)C1=O	-	-	-	0	0	0
CCN(CC)C(=O)C(C)N(C#N)c1nc(Cl)nc(N(C)C)n1 (stereo not drawn)	0	0	0	-98	0	0
COc1cc(N/C(N)=N/c2nc(C)cc(C)n2)cc(OC)c1	?	0	0	0	16µM	21µM
Cc1ccccc1NC(=O)C(NS(=O)(=O)c1ccc2c(c1)c(=O)n(C)c(=O)n2C)c1ccccc1 (stereo not drawn)	0	0	0	0	?	16µM
O=c1cc(C(F)(F)F)[nH]c2c(OC(F)(F)F)cccc12	?	?	?	-59	0	?
CCOC(=O)[C@]12Cc3c(cc(OC)c(OC)c3OC)[C@H]1N(CCC(=O)OC)C(=O)c1cc(OC)ccc12	-	-	-	-116	?	16µM
COc1ccc(OC)c(NC(=O)CCNS(=O)(=O)c2ccc3c(c2)CC(C)N3C(C)=O)c1 (stereo not drawn)	-	-	-	0	0	0
CC(=O)c1ccc2noc(-c3ccccc3)c2c1	9.2µM	?	0	?	0	0
CSCCC(NS(=O)(=O)c1ccccc1F)C(=O)NCc1cccnc1 (stereo not drawn)	0	-	-	0	0	0
CCOc1ccc(/C=C2/SC(=O)NC2=S)cc1	?	11µM	?	0	0	?
CCN(C(N)=S)c1ccccc1	0	11µM	0	0	0	0
CC(=O)Nc1nonc1-c1nc2ccccc2n1Cc1ccccc1Br	-	-	-	-	16.4µM	14.6µM
CCOC(=O)c1c(NC(=O)C2COc3ccccc3O2)sc2c1CC(C)(C)NC2(C)C (stereo not drawn)	?	?	?	?	13µM	12µM
SMILES	ELG1 DNA repair	RORg inh	Gal4-VP16 FLuc	IL1B secr inh	TDP1 cell CPT	DT40 TDP1 no CPT
COc1cc(C2CC(=O)Nc3n[nH]c(-c4ccccc4)c32)cc(OC)c1OC (stereo not drawn)	?	0	0	0	8.2µM	14.6µM
COc1cc([N+](=O)[O-])cc2sc(NC(=O)C3CC3)nc12	0	0	0	0	0	0
COc1ccc(N=C2S/C(=C\c3cc(C)n(C)c3C)C(=O)N2CC(C)C)cc1	?	0	0	0	?	18µM
CCN1CCN(C(c2cccc(OC)c2OC)c2nnnn2Cc2ccco2)CC1 (stereo not drawn)	0	0	0	0	0	0
COc1ccc(-n2c(=O)c3ccc(C(=O)NCc4ccc(C)cc4)cc3n(CC(=O)Nc3ccc(F)cc3)c2=O)cc1	-	-	-	-	0	0
O=C(c1ccc(CS(=O)c2ccccc2Cl)o1)N1CCN(c2ccccc2)CC1 (stereo not drawn)	0	0	0	0	0.82µM	0.517µM
